The assay concerns the target PRDM9Cst (Mus musculus (CAST/EiJ)). The assay can be described thus: competition EMSA; competition against biotin-labeled 75-bp Hlx1 B6 oligo; 10 mM Tris pH 7.5, 50 mM KCl, 1 mM DTT, 50 ng/ul poly(dI/dC), 0.05% NP-40, crude E. coli extract 3 ul in 20 ul; 1 h with unlabeled competitor, then 4 h with biotin-labeled 75-bp Hlx1; temperature not stated; high values mean tight binding. The note with it: tags: N-terminal His tag (pBAD/HisB); dsDNA, one strand shown. Background: A gel shift assay detects complexes by their altered migration in electrophoresis.

PRDM9Cst (Mus musculus (CAST/EiJ)), sequence (chain, as listed by the source): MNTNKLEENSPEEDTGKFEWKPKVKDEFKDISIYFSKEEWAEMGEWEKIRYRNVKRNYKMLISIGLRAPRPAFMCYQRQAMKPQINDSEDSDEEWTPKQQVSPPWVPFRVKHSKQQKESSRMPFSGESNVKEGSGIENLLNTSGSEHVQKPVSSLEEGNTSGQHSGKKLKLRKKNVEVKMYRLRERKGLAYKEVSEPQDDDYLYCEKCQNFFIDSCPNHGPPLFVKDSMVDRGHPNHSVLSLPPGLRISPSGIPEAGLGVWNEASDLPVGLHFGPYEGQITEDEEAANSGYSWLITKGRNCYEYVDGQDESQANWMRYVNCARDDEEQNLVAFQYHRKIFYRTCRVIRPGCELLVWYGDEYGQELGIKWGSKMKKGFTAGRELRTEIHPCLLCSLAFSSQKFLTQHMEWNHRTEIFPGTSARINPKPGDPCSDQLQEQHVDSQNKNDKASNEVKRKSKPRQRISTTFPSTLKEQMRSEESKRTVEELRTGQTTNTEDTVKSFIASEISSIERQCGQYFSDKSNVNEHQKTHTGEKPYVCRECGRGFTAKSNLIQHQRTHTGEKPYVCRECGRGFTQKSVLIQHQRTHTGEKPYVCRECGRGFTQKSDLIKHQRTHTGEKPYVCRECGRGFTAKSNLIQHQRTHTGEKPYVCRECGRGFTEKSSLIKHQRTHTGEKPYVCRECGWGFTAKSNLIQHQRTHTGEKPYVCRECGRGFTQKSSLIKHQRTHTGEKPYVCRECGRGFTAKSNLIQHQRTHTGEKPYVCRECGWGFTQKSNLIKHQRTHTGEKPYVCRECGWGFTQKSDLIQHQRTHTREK

Turning to ATAGTGTGCAGACTTGTACCCTGCCCTTTCTTT, the binding signal was -0.8 Bmut (0 = wild type, -1 = scrambled).

Turning to ATAGTGTTCAGACTTGGACCCTGCCCTTTCTTT, the binding signal was -0.4 Bmut (0 = wild type, -1 = scrambled).

Take ATAGTGTGCAGACTTGGACCCTGCCCCTTCTTT: the binding signal was 0.19 Bmut (0 = wild type, -1 = scrambled).

In the case of ATAGTGTGCAGACTTGGACCCTGCCATTTCTTT, the binding signal was -0.1 Bmut (0 = wild type, -1 = scrambled).

As for ATAGTGAGCAGACTTGGACCCTGCCCTTTCTTT, the binding signal was -0.3 Bmut (0 = wild type, -1 = scrambled).

Consider ATAGTGTGCAGACTTGAACCCTGCCCTTTCTTT, for which the binding signal was 0.2 Bmut (0 = wild type, -1 = scrambled).

As to ATAGTGTGCAGACTTGGACCCTGCCCTTTCTCT, the binding signal is 0.13 Bmut (0 = wild type, -1 = scrambled).

ATATTGTGCAGACTTGGACCCTGCCCTTTCTTT: the binding signal is 0.3 Bmut (0 = wild type, -1 = scrambled).

The record behind these values is publication PMC4053984, “DNA binding specificities of the long zinc-finger recombination protein PRDM9”.
